The record followed here is the supplement of paper PMC10105736.

Unmarked numbers belong to inactive results.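 How the source made its calls: active = MAPPIT score above the 99th percentile of random reference set scores in the same batch; inactive = at or below it.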

What all share (test): MAPPIT interaction score (arbitrary units); higher = stronger binary interaction signal, active = hit call of the paper
In one assay the target is CG15211. To be noted: MAPPIT configuration: N-N; pair source set: screen_2.
A further assay deals with ReepB. The following applies: MAPPIT configuration: N-C; pair source set: screen_3.
The target in another assay is CG14764. The following applies: MAPPIT configuration: N-N; pair source set: Curagen_low_conf.
A further assay concerns the target CG6933. The following applies: MAPPIT configuration: N-N; pair source set: Lit-BS-16.
The next assay addresses CG14818. The following applies: MAPPIT configuration: N-N; pair source set: screen_2.
Another assay concerns the target Tm1. To be noted: MAPPIT configuration: N-N; pair source set: screen_1.
The next assay concerns the target dgrn. To be noted: MAPPIT configuration: N-N; pair source set: screen_1.
A further assay deals with CG14563. To be noted: pair source set: RRS.
The target of another assay is CG17162. To be noted: MAPPIT configuration: N-C; pair source set: screen_3.
The next assay deals with Dlc90F. The following applies: MAPPIT configuration: N-N; pair source set: Lit-BS-16.
A further assay deals with CG15126. The following applies: MAPPIT configuration: N-N; pair source set: Curagen_high_conf.
The next assay deals with Slob. To be noted: MAPPIT configuration: N-N; pair source set: Curagen_high_conf.
In a further assay the target is CG14535. The following applies: MAPPIT configuration: N-N; pair source set: screen_2.
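Further: HEK293T cells with Epo stimulation, STAT-responsive firefly luciferase reporter, fold induction versus unstimulated cells divided by the larger fold induction of two negative controls lacking either bait or prey.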

B1: GluProRS (protein)
chain: MSIKLKANLNNPPISGLATAHLINGTVPVEIVWSKEETSLQFPDNRLLVCHSNNDVLRALARAAPDYKLYGETAIERTQIDHWLSFSLTCEDDISWALSFLDKSIAPVTYLVANKLTIADFALFNEMHSRYEFLAAKGIPQHVQRWYDLITAQPLIQKVLQSLPEDAKVKRSPQSSKEQTPAKTGERKQEGKFVDLPGAEMGKVVVRFPPEASGYLHIGHAKAALLNQYYALAFQGTLIMRFDDTNPAKETVEFENVILGDLEQLQIKPDVFTHTSNYFDLMLDYCVRLIKESKAYVDDTPPEQMKLEREQRVESANRSNSVEKNLSLWEEMVKGSEKGQKYCVRAKIDMSSPNGCMRDPTIYRCKNEPHPRTGTKYKVYPTYDFACPIVDAIENVTHTLRTTEYHDRDDQFYWFIDALKLRKPYIWSYSRLNMTNTVLSKRKLTWFVDSGLVDGWDDPRFPTVRGIIRRGMTVEGLKEFIIAQGSSKSVVFMNWDKIWAFNKKVIDPIAPRYTALEKEKRVIVNVAGAKVERIQVSVHPKDESLGKKTVLLGPRIYIDYVDAEALKEGENATFINWGNILIRKVNKDASGNITSVDAALNLENKDFKKTLKLTWLAVEDDPSAYPPTFCVYFDNIISKAVLGKDEDFKQFIGHKTRDEVPMLGDPELKKCKKGDIIQLQRRGFFKVDVAYAPPSGYTNVPSPIVLFSIPDGHTKDVPTSGLKVNAPDAKATKKASSPVSSSGQASELDSQISQQGDLVRDLKSKKAAKDQIDVAVKKLLALKADYKSATGKDWKPGQTSASSAPVPAASSSSANDAVSVNASIVKQGDLVRDLKGKKASKPEIDAAVKTLLELKAQYKTLTGQDWKPGTVPTTAAPSASAAPSVGVNDSVAQILSQITAQGDKVRELKSAKADKATVDAAVKTLLSLKADYKAATGSDWKPGTTAPAPAAAPVKVKQEKNPDPASVLTVNTLLNKIAQQGDKIRQLKSAKSEKSLVEAEVKLLLALKTDYKSLTGQEWKPGTVAPAPTTVNVIDLTGGDSGSDVGSVLSKIQAQGDKIRKLKSEKAAKNVIDPEVKTLLALKGEYKTLSGKDWTPDAKSEPAVVKKEASPVSMASPAKDELTQEINAQGEKVRAAKGNKAAKEVIDAEVAKLLALKAKYKEVTGTDFPVAGRGGGGGGGSAKKAPKEAQPKPAKPVKKEPAADASGAVKKQTRLGLEATKEDNLPDWYSQVITKGEMIEYYDVSGCYILRQWSFAIWKAIKTWFDAEITRMGVKECYFPIFVSKAVLEKEKTHIADFAPEVAWVTKSGDSDLAEPIAVRPTSETVMYPAYAKWVQSYRDLPIRLNQWNNVVRWEFKQPTPFLRTREFLWQEGHTAFADKEEAAKEVLDILDLYALVYTHLLAIPVVKGRKTEKEKFAGGDYTTTVEAFISASGRAIQGATSHHLGQNFSKMFEIVYEDPETQQKKYVYQNSWGITTRTIGVMIMVHADNQGLVLPPHVACIQAIVVPCGITVNTKDDERAQLLDACKALEKRLVGGGVRCEGDYRDNYSPGWKFNHWELKGVPLRLEVGPKDLKAQQLVAVRRDTVEKITIPLADVEKKIPALLETIHESMLNKAQEDMTSHTKKVTNWTDFCGFLEQKNILLAPFCGEISCEDKIKADSARGEEAEPGAPAMGAKSLCIPFDQPAPIAASDKCINPSCTNKPKFYTLFGRSY
In the case of B1, the figures for the MAPPIT interaction score with CG15211 and in the assay with ReepB were 0.0202 and 1.56, respectively.

B2: cad (protein)
chain: MVSHYYNTLPYTQKHSAANLAYASAAGQPWNWTPNYHHTPPNHQFLGDVDSSHAAHHAAAAHQMYYNSHHMFHSAAAASAGEWHSPASSTADNFVQNVPTSAHQLMQQHHHHHAHASSSSASSGSSSSGGAPGAPQLNETNSSIGVGGAGGGGGVGGATDGGPGSAPPNHQQHIAEGLPSPPITVSGSEISSPGAPTSASSPHHHLAHHLSAVANNNNNNNNNNNSPSTHNNNNNNNSVSNNNRTSPSKPPYFDWMKKPAYPAQPQPGKTRTKDKYRVVYTDFQRLELEKEYCTSRYITIRRKSELAQTLSLSERQVKIWFQNRRAKERKQNKKGSDPNVMGVGVQHADYSQLLDAKAKLEPGLHLSHSLAHSMNPMAAMNIPAMRLHPHLAAHSHSLAAVAAHSHQLQQQHSAQMSAAAAVGTLSM
As to B2, the MAPPIT interaction score was -0.0445 with CG14764 and -0.219 in the assay with CG6933.

B3: CG10681 (protein)
chain: MSHLGLADVHQSEDATPDLESFTGFGNSAAEAFIQSLAGMVNQGDVETMIRAQKQMLQRFEKTNEMLLNCNALSQSRLKSASEDFKRHVKCLSEMKKDLDYIFRKIRIIKQKLQSQFPAIYAEVQPQRSSLAEEAEDDTEAQAKKTAETPAPAAAKPVLSTKKSAATIEYVQMEEAVDNGTVEIENELIKRVCSVETANPNDSSDCTSEDTG
Regarding B3, the figures for the MAPPIT interaction score with CG14818, with Tm1 and in the assay with dgrn were 5 (active), 2.36 and 0.165, respectively.

B4: Mettl2 (protein)
chain: MLTTSSSTMLGKYGWQILRRLASKSWEHTRQRKKPSGAGSRVLTDAREVFEFNAWDHVQWDEEQELAAKAAVAKNSTSKMEAEQKERFQTDAPKFWDSFYGIHDNRFFKDRHWLFTEFPELAPLAADSAVLQPRSIFELGCGVGNTILPLLQYSSEPQLKVFGCDFSARAIEILRSQRQFDEKRCEVFVMDATLDHWQVPFEENSQDIIVMIFVLSAIEPKKMQRVLDNCYRYLRPGGLLLFRDYGRYDLAQLRFKSGKCMEDNFYVRGDGTMVYFFTEEELRGMMTQAGLQEEQLIVDRRLQVNRCRGLKMYRVWIQTKFRKPL
B4: the MAPPIT interaction score with CG14563 (MAPPIT configuration: N-C) is 0.238; with CG14563 (MAPPIT configuration: N-N), -0.0268; in the assay with CG17162, 1.73; with Dlc90F it was 0.581.

B5: Fem-1 (protein)
chain: MHAELYRTRKRWYESAWPGAGFWRGANDTLPVTNYITYPANFDQPDGQSLTPLTMAAMMGNVKFVKTLLSHYDVDLDRECNVIYDGMVVYGATALWVAAGMGHLQIVKMLVQAGAAINHNTKAQSSPLRAACYEGRLDIVEFLIDNGADVNATNLFNNNTLMIAAYKGHHLVVKTLLQNGSRANDQALCGATALHYAAESGHLDVVVALLDHGATLKKNELGITPALQAAERLHEDVLEAFIERPELMSLEEQITALELLGATYANDKIKYDVNKAYGYLLRAMQLRYSNPRGVIRKRVQPTVPAYDNWLETENLPELYAIKLNHHSIHMESLAIRERILGRNNPELPQAIIYRGAVMADQGRFYQCQVLWNYAIDLRMRNNVSVDRDLLRFAQLFAQILRVENHNLTLDHVLPVLAKCQQEIENNKFKIKEAKPNACPSLWQDQNNQNCITALYLIKIVTHLARRKKDQNIDEEHIQQLFLVVRKFIQNDTRLQDGQTLLHIAVNGVMPVDEFYTNEMCRFPCYATALVLVHCGASVVAVDSDRNTPLHILVTKVNTTQDRQAEMARILELFVEAGAHLDAVNAAGQTAATACKLPILANRLHAHQNAHTSLKCLAARSIATNRLNFKGLIPTQLEAFIQMHSVRKVLP
As for B5, the values for the MAPPIT interaction score with CG15126 and with Slob were 2.87 (active) and 0.0788, respectively.

B6: Deaf1 (protein)
chain: MEQVDSSTELHLNRKDLAALAEDVVKEEVILESSSHHHHHHHHQLDTKVRMVTSSSNDNSGSGGASGGTSGAGGGNGGGGVVSVPVSLPIGSMITGTTFNVITPDQLPPHFKPMLCVDNNGYLSGSTVSMGNDLKTIVIQQQQTQPGGGGGGANNAGTNTTATNTIGLNHDGSGSNNSHDSLATLEHAAGGASGVGGGGGGTGGGSSGWSENPSTQHNEVFQIRCKTTCAELYRSKLGSGGRGRCVKYKDKWHTPSEFEHVCGRGSSKDWKRSIKYGGKSLQSLIDEGTLTPHATNCSCTVCCDDEAGESASGPVRLFTPYKRRKRNQTDLDMESGPKRKRNTHHSNNNNSNTNNNNTSGSGANNCVDVTAAVAAATASVVDENNMFLSEENITSKDEPWAALNDSLDTSTELVDQSQMGNTYERETFVVNINDGSSIAVLDTSQSMKNIEHVYCTMVKATNDFKRMLNDMKQSFERRIEVLQKERDAAVSAMRVQVHADIDDPNISGSLHGNEIISAKKCANCNREALAECSLCRKTPYCSEFCQRKDWNAHQVECTRNPQTTTQQVMLLIDDQS
Take B6: the MAPPIT interaction score with CG14535 was 0.95.
